Results reported in PubChem BioAssay (NCI).
The panel holds about 83,000 compounds, 20% with a hit somewhere; the sample as a whole holds those more often.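 Method: cells in 96-well plates; compound added at one concentration; 48 h incubation; percent growth measured; values under 10 scored active.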 A number with no mark means an inactive call. Active and inactive are the calls of the source.

Assays:
Assay in all cases: NCI-60 one-dose screen, 48 h (100 = growth as untreated, 0 = no growth, -100 = all killed)
NCI-H23 lung = settings: 10 µM unless noted
NCI-H226 lung = settings: 10 µM unless noted
NCI-H322M lung = settings: 10 µM unless noted
HOP-62 NSCLC = settings: 10 µM unless noted
NCI-H460 lung = settings: 10 µM unless noted
HOP-92 NSCLC = settings: 10 µM unless noted
NCI-H522 lung = settings: 10 µM
786-0 renal = settings: 10 µM unless noted
DU-145 prostate = settings: 10 µM unless noted
K-562 leukemia = settings: 10 µM unless noted
MALME-3M melanoma = settings: 10 µM unless noted
MDA-MB-231 breast = settings: 10 µM unless noted
RXF 393 renal = settings: 10 µM unless noted
SF-268 CNS = settings: 10 µM unless noted
SF-295 CNS = settings: 10 µM unless noted
SF-539 CNS = settings: 10 µM unless noted
M14 melanoma = settings: 10 µM unless noted
A549/ATCC NSCLC = settings: 10 µM unless noted
COLO 205 colon = settings: 10 µM unless noted
UACC-257 melanoma = settings: 10 µM unless noted

Compound	growth (NCI-H23 lung)	growth (NCI-H226 lung)	growth (NCI-H322M lung)	growth (HOP-62 NSCLC)	growth (NCI-H460 lung)	growth (HOP-92 NSCLC)	growth (NCI-H522 lung)	growth (786-0 renal)	growth (DU-145 prostate)	growth (K-562 leukemia)	growth (MALME-3M melanoma)	growth (MDA-MB-231 breast)	growth (RXF 393 renal)	growth (SF-268 CNS)	growth (SF-295 CNS)	growth (SF-539 CNS)	growth (M14 melanoma)	growth (A549/ATCC NSCLC)	growth (COLO 205 colon)	growth (UACC-257 melanoma)
N=C1c2nc3n(c2C(=O)c2nc4n(c21)CCCCC4)CCCCC3	97.3%	98.3%	110%	122%	92.6%	126%	90.9%	120%	113%	102%	103%	117%	102%	108%	93.8%	105%	108%	–	–	–
COc1ccc2c(c1)CC[C@@H]1[C@@H]2CC[C@]2(C)[C@@H](O)C(=O)C[C@@H]12	102%	114%	91.3%	103%	102%	116%	–	106%	104%	94.2%	148%	109%	134%	97.1%	109%	100%	110%	99.6%	102%	106%
COc1ccc(C2=NN(C(C)=O)C(c3c(C)nn(-c4ccccc4)c3N3CCOCC3)C2)cc1 (stereo unspecified)	100%	92.1%	101%	87.9%	98.7%	86.9%	–	93%	107%	99%	106%	98.1%	98.7%	95%	93.9%	93.7%	94.8%	85.5%	90.9%	86.3%
COc1ccc(NS(=O)(=O)N2CCCCC2)cc1	106%	96.2%	102%	107%	113%	84.6%	–	109%	116%	93.8%	117%	91.5%	105%	98.9%	113%	108%	102%	108%	105%	102%
CC(=O)OC1Oc2cc(C)c(C)cc2-c2oc(=O)c(-c3ccccc3)cc21 (stereo unspecified)	46.3%	-6.38% (active)	33.5%	48%	4.89% (active)	-41.5% (active)	–	33.5%	15%	-0.66% (active)	-4.37% (active)	43.7%	-35.3% (active)	36.8%	-39.9% (active)	-37.1% (active)	–	24.8%	0.826% (active)	74.5%
O=CN1N=C(c2ccc(Cl)cc2)CC1c1cccc(Nc2ccnc3cc(Cl)ccc23)c1 (stereo unspecified)	11.6%	24.4%	42.4%	8.16% (active)	11.1%	21.5%	–	20.5%	14%	3.74% (active)	8.98% (active)	30.6%	-0.443% (active)	36.7%	-10.4% (active)	-25.9% (active)	16.2%	20.9%	-26.9% (active)	12.1%
COc1cc(/C=N/NC(=O)c2ccc(C(F)(F)F)nc2Nc2cc(Cl)ccc2C)cc(OC)c1OC	104%	96.6%	105%	99.7%	108%	-30% (active)	–	97.7%	154%	83.8%	61.8%	86.3%	77.7%	88.9%	70.9%	103%	–	103%	109%	112%
O=C1c2cc3c(cc2-c2c1c1ccc(Cl)cc1c(=O)n2CCCNCCO)OCO3	-73% (active)	-70.9% (active)	-84.5% (active)	-81.4% (active)	-75.4% (active)	-79.4% (active)	–	-81.6% (active)	-93.7% (active)	-78.3% (active)	-84.8% (active)	-79.5% (active)	-78.6% (active)	-76.7% (active)	-86.9% (active)	-84.6% (active)	-83.3% (active)	-82.2% (active)	-88.6% (active)	-59% (active)
COC(=O)N/N=C/c1coc2ccc(Cl)cc2c1=O	99.4%	84.7%	99.2%	74.7%	102%	1.24% (active)	–	104%	106%	86.9%	75.7%	71.3%	66.6%	85.5%	93.6%	99.8%	–	103%	91.4%	111%
C/C(=C\CCc1ccoc1)CC/C=C(\C)CCCN1CCSCC1	64.6%	80%	7.95% (active)	97.5%	10.1%	73.3%	–	91.6%	92.9%	56.6%	104%	80%	78.8%	96.4%	46.9%	92.1%	81.6%	28.4%	51.1%	61.1%
COc1cnc2c(c1)C(=O)c1c-2n(CCCn2ccnc2)c(=O)c2cc(F)ccc12	-36.7% (active)	-67.9% (active)	-1.28% (active)	-29.8% (active)	-62.9% (active)	-15.9% (active)	–	-62.6% (active)	-56.4% (active)	-4.93% (active)	-52.2% (active)	5.66% (active)	-55.9% (active)	3.73% (active)	-5.57% (active)	-60.6% (active)	-39.9% (active)	-20.8% (active)	-34% (active)	-34.7% (active)
CCOC(=O)c1sc(NC(=O)COc2ccc(/C=C3\CCc4cc(OC)ccc4C3=O)cc2)nc1C	96.6%	92.2%	96.5%	103%	111%	106%	-2.75% (active)	90.7%	–	71.7%	–	94.1%	–	80.1%	118%	95.1%	106%	–	137%	93.7%
COc1ccc(C(=O)COc2cccc(/C=C3\CSc4ccc(Cl)cc4C3=O)c2)cc1	87.1%	75.1%	93.5%	95.8%	101%	68%	61.7%	97.3%	–	22.1%	–	76.2%	–	91%	95.9%	104%	102%	–	123%	89.3%
O=C1c2cccc(NCCN=Cc3ccccc3O)c2C(=O)c2c(NCCN=Cc3ccccc3O)cccc21	27.8%	73.1%	-19.2% (active)	17.6%	4.28% (active)	-38.3% (active)	–	36.7%	16%	38%	21.8%	21%	33.9%	7.05% (active)	49.8%	22.4%	–	25.7%	8.33% (active)	94.6%
CCOc1cc(/C=C/C(=O)CC(=O)/C=C/c2ccc(OC(=O)CNCCN(CC)CC)c(OCC)c2)ccc1OC(=O)CNCCN(CC)CC	-35.6% (active)	-41.3% (active)	-0.873% (active)	-32.1% (active)	-27.3% (active)	-3.28% (active)	–	-91.6% (active)	-44.3% (active)	-10.8% (active)	-39.9% (active)	5.09% (active)	-79.4% (active)	3.21% (active)	-18.4% (active)	-58.1% (active)	-14.5% (active)	12.4%	-51.3% (active)	23.6%
COc1ccc2ncccc2c1Cc1c(OC)ccc2ncccc12	80.1%	80%	96.6%	65%	82.4%	58.1%	–	89.1%	91.5%	21.5%	55.9%	71.1%	82.1%	84.2%	63.9%	75%	56.5%	64.5%	79.9%	68.2%
C(#Cc1ccccc1C#Cc1ccccn1)c1ccc(OCCCCCCOc2ccc(C#Cc3ccccc3C#Cc3ccccn3)cc2)cc1	57.3%	67.3%	67.8%	38.2%	19.9%	9.48% (active)	–	29.3%	76.2%	31.6%	99.6%	35.3%	45.6%	88.9%	-3.2% (active)	25.4%	23.4%	25.3%	120%	34.2%
